What is called % Inhibition is the change of the read-out against control, counted positive when it falls.

The campaign covered roughly 13,000 compounds. About 3,200 (25%) showed an effect of 50% or more. The list shows a part of the results.

We go through 74 molecules from publication PMC4552634, “A New Set of Chemical Starting Points with Plasmodium falciparum Transmission-Blocking Potential for Antimalarial Drug Discovery” (PLoS ONE, 2015).

The subject of the test is P. falciparum stage V gametocytes. Further details: BacTiter-Glo ATP luminescence viability of purified stage V gametocytes in 384-well plates, per cent inhibition versus DMSO. To be noted: 48 h, 5 µM; inhibitor.
For the molecule `Nc1cccc(CNCc2cccc(-c3cccc(-c4nc5ccc(F)cc5[nH]4)c3)c2)c1` [TCMDC-132941], the “% Inhibition” value turned out to be -20.24%.
The same measure for `CC(C)(CN)c1nc(-c2ccc(Cl)c(O)c2)c(-c2ccnc(N)n2)[nH]1` [TCMDC-141019]: -19.39%.
The same measure for `NC1CCN(CCc2ccc(NS(=O)(=O)c3ccc(-c4ccccc4)cc3)cc2)CC1` [TCMDC-134085]: 111.6%; for `C=CCN(c1nc(NC)nc(NCc2c(OC)cccc2OC)n1)C1CCCC1` [TCMDC-134844]: -44.26%; for `COc1ccccc1N1CCN(Cc2c(NC(C)=O)sc(C)c2C)CC1` [TCMDC-124501]: -13.75%.
In the case of `O=C(Nc1ccc(C(F)(F)F)cc1)c1ccc(NCCCN2CCCCCC2)c([N+](=O)[O-])c1` [TCMDC-125681], the “% Inhibition” value was 11.61%.
Regarding `CN1CCC(Oc2ccc(Nc3nccc(NCC(O)c4ccccc4)n3)cc2Cl)CC1` (stereo not drawn) [TCMDC-136471], the “% Inhibition” value is recorded as 60.18%.
On to `COc1cc(-c2cc(-c3ccc(S(C)(=O)=O)cc3)cnc2N)ccc1O` [TCMDC-133343], for which the “% Inhibition” value came out at 105.4%.
With `O=C(Nc1ccc(-c2cccc(-c3nc4ccccc4[nH]3)c2)cc1)Nc1ccc2c(c1)OCO2` [TCMDC-133168], the “% Inhibition” value is recorded as -6.536%.
The same measure for `CC(C)CNC(=O)c1cncc(-c2cccc(CNC3Cc4ccccc4C3)c2)c1` [TCMDC-134219]: -68.65%; for `CN1CCC(N(Cc2ccc(N3CCN(Cc4c[nH]c5ccc(Cl)cc45)CC3)nc2)C2CC2)CC1` [TCMDC-125090]: 56.06%; for `Cc1noc(C)c1-c1ccc(C(=C2CCCCCCC2)c2ccc(O)cc2)cc1` [TCMDC-135872]: -5.918%.
The same measure for `O=C(Nc1cccc(CN2CCN(Cc3ccc(O)cc3)CC2)c1)c1cccc(C(F)(F)F)c1` [TCMDC-141885]: -19.52%; for `Cc1cc([N+](=O)[O-])ccc1NC(=O)Nc1cccc(C(F)(F)F)c1` [TCMDC-124561]: -49.1%.
Take `CC1CN(Cc2cccc(-c3ccc(-c4nc5cc(F)ccc5[nH]4)cc3)c2)CC(C)O1.O=C(O)C(F)(F)F` (centres unmarked) [TCMDC-133818]: the “% Inhibition” value was found to be 13.23%.
For `Cc1ccc(OCCCCONC(=O)c2ccccc2)cc1` [TCMDC-131756], the “% Inhibition” value came to 2.332%.
`CN(C)Cc1ccc2cc(NC(=O)c3ccc(-c4ccc(Cl)cc4)cc3)ccc2c1` [TCMDC-134694]: the “% Inhibition” value worked out at 77.36%.
The same measure for `Cc1cc(N2CCCC2)nc(Nc2ccc(NC(=O)c3cccc(F)c3)cc2)n1` [TCMDC-124709]: -4.91%; for `O=C(NCCCCCN1CCCN(C(=O)Nc2ccc(Cl)c(C(F)(F)F)c2)CC1)C1CC1c1ccc(Cl)c(Cl)c1` (centres unmarked) [TCMDC-136255]: -20.94%.
The same measure for `CN1CCCc2cc(NC(=O)c3cc(-c4ccc(Cl)cc4)cs3)ccc2C1` [TCMDC-134050]: 7.243%.
The same measure for `COc1ccc2nccc(N3CCC(CCNCc4ccc5c(n4)NC(=O)CO5)CC3)c2c1.Cl` [TCMDC-141904]: -28.1%; for `CCCCCc1cc(O)c2c(c1)OC(C)(C)CC2C1=CCN(Cc2ccccc2)CC1` (centres unmarked) [TCMDC-131335]: -27.18%.
Consider `O=C(Nc1cccc(-c2nn3ccccc3c2-c2ccnc(Nc3ccccc3)n2)c1)c1c(F)cccc1F` [TCMDC-135526], for which the “% Inhibition” value is recorded as -37.81%.
Consider `CCN1CCC(N2CCC(C(=O)Nc3cccc(-c4cccc(Cl)c4)c3)CC2)CC1` [TCMDC-124650], for which the “% Inhibition” value is 24.3%.
Take `CC(CN(C)C)C(=O)Nc1ccc(-c2csc(-c3nc4ccccc4[nH]3)c2)cc1` (centres unmarked) [TCMDC-132390]: the “% Inhibition” value is 44.44%.
With `CCCc1cc(Cc2cnc(N)nc2N)cc(CCC)c1OCCCCCC(=O)OCC` [TCMDC-137289], the “% Inhibition” value turned out to be -20.26%.
Consider `CC(Cc1ccc(C(=O)OCCOC(=O)c2ccc(CC(C)NCC(O)c3cccc(C(F)(F)F)c3)cc2)cc1)NCC(O)c1cccc(C(F)(F)F)c1` (centres unmarked) [TCMDC-131544], for which the “% Inhibition” value is 75.47%.
The same measure for `Cc1nc2ccc3ccc(CNc4ccc(C(=O)N[C@@H](CCC(=O)O)C(=O)N[C@@H](Cc5cccs5)C(=O)O)c(F)c4)cc3c2c(=O)[nH]1` [TCMDC-137819]: 7.673%; for `OC1(CNCc2ccccc2)CCN(CCc2c[nH]c3ccc(F)cc23)CC1` [TCMDC-131975]: 35.49%; for `COc1cc2ncnc(Nc3ccc(OCc4ccccc4)c(I)c3)c2cc1OC` [TCMDC-131944]: -25.01%.
`COc1cc(OC)c(NC(=O)C2c3ccccc3C(=O)N(C)C2c2cccs2)cc1Cl` (stereo not drawn) [TCMDC-125447]: the “% Inhibition” value turned out to be 95.47%.
Consider `N#Cc1ccc2nc(-c3ccccc3)[nH]c2c1` [TCMDC-137223], for which the “% Inhibition” value is reported as 19.91%.
The same measure for `CN1CCN(CC(=O)Nc2cccc(-c3cccc(-c4nc5ccccc5[nH]4)c3)c2)CC1` [TCMDC-136972]: 82.82%; for `CCOC(=O)c1ccc(COc2ccc(C)nc2)cc1` [TCMDC-131377]: 0.9057%.
The same measure for `O=S(=O)(c1cccc(Br)c1)N1CCCCC(c2ccc(C(F)(F)F)cc2)=N1` [TCMDC-134539]: -27.96%.
On to `Cc1cccc(C(O)CNc2ccnc(Nc3cccc(-c4csc(C)n4)c3)n2)c1` (centres unmarked) [TCMDC-136568], for which the “% Inhibition” value is -28.27%.
The same measure for `O=C(/C=C/c1ccc(C(F)(F)F)cc1)NCCCCCN1CCCN(C(=O)Nc2ccc(Cl)cc2)CC1` [TCMDC-136106]: -46.09%; for `Cc1cc(N2CCCCC2)nc2ccc(NC(=O)c3cc(=O)c4ccccc4o3)cc12` [TCMDC-123602]: 13.04%.
For `Cc1cc(=O)c(-c2ccc(OCCSc3ccc(C(F)(F)F)cn3)cc2)c(C)[nH]1` [TCMDC-135289], the “% Inhibition” value was found to be 67.89%.
The same measure for `CC1(C)Cc2c(oc3ncn(CCn4cnc5oc6c(c5c4=N)CC(C)(C)SC6)c(=N)c23)CS1` [TCMDC-125795]: -5.815%.
Consider `N#Cc1cc(C(=O)c2cc(Cl)ccc2O)cn(-c2cc(Cl)cc(Cl)c2)c1=O` [TCMDC-125188], for which the “% Inhibition” value turned out to be -6.306%.
In the case of `CCCCCC(=O)N1CCOC(CCN2CCC(c3ccccc3)CC2)(c2ccc(Cl)c(Cl)c2)C1` (centres unmarked) [TCMDC-135328], the “% Inhibition” value came out at -33.56%.
The same measure for `O=C(N[C@@H](Cc1ccccc1)C(=O)NCc1cccc(C(F)(F)F)c1)c1ccc(O)c(-c2ccc(Cl)c(Cl)c2)c1` [TCMDC-140833]: 12.7%; for `O=C(c1cc(-c2ccco2)[nH]n1)N1CCN(S(=O)(=O)c2ccc(Cl)cc2)CC1` [TCMDC-124698]: 58.01%.
Consider `Cc1cc(=O)c(-c2ccc(Oc3ccc(Cl)cc3Cl)cc2)c(C)[nH]1` [TCMDC-137267], for which the “% Inhibition” value is 10.5%.
For the molecule `CN(C)CCC=C1c2ccccc2Sc2c(O)cc(Cl)cc21` [TCMDC-123466], the “% Inhibition” value is -77.93%.
The same measure for `NC(=O)c1cccc(C(=O)Nc2cccc(-c3ccc(-c4nc5ccc(C(F)(F)F)cc5[nH]4)cc3)c2)c1` [TCMDC-132202]: -50.53%.
The same measure for `CN1CCN(CCCNCc2cccc(-c3ccc(CNCCc4ccccc4)cc3)c2)CC1` [TCMDC-140643]: 103.5%; for `O=C(/C=C/c1ccsc1)NC1CCC(CN2CCC(c3c[nH]c4ccccc34)CC2)CC1` (centres unmarked) [TCMDC-140294]: -21.49%.
The same measure for `O=[N+]([O-])c1ccc(C=NNc2nc3ccccc3[nH]2)cc1` [TCMDC-124105]: -75.71%.
In the case of `CC(=O)c1ccc(-c2ccc(C(=O)NCCCCN3CCC(c4ccc5c(c4OCC(N)=O)CCCC5)CC3)cc2)s1` [TCMDC-134174], the “% Inhibition” value is -29.18%.
The same measure for `O=C(Nc1cccc(-c2cc3ccccc3[nH]2)c1)C1CCN(Cc2ccccc2O)CC1` [TCMDC-124628]: -2.419%; for `O=C(Nc1ccc(C(F)(F)F)cc1)c1cccc(S(=O)(=O)NCC2CCCN(CC3CCCCC3)C2)c1` (centres unmarked) [TCMDC-133673]: -19.66%; for `CCN(c1ccc(O)c(CN2CCCCC2)c1)c1ccc([N+](=O)[O-])cn1` [TCMDC-138001]: 10.77%.
The same measure for `Oc1ccc2[nH]c(-c3ccc(F)cc3F)nc2c1CN1CCC(O)(c2ccccc2)CC1` [TCMDC-136532]: -67.95%.
The same measure for `C=CCN1C(=O)c2[nH]nc(-c3cc(C)c(C)cc3O)c2C1c1cccc(Br)c1` (centres unmarked) [TCMDC-124621]: 9.594%; for `CC(C)CCn1c(Sc2ccc(C#N)c([N+](=O)[O-])c2)nnc1-c1ccc(Cl)cc1` [TCMDC-135596]: 54.47%.
`CN(C)CCCNc1ncnc2c1[nH]c1ccc(Br)cc12` [TCMDC-124583]: the “% Inhibition” value was found to be -18.04%.
As to `Clc1ncnc2ncn(Cc3cccc(Br)c3)c12` [TCMDC-137635], the “% Inhibition” value is recorded as 63.17%.
On to `CN(C)c1nc2cc(-n3cnc4cc(-c5ccc(Cl)cc5)sc4c3=O)ccc2n1CCCN1CCCCC1` [TCMDC-138925], for which the “% Inhibition” value was 34.32%.
The same measure for `CC(C)c1cc2c(cc1O)C(Cc1ccccc1Cl)N(C)CC2` (stereo not drawn) [TCMDC-137322]: -86.96%; for `COCCNCc1cccc(-c2ccc(CN(C(=O)NC3CCCCC3)C3CCN(Cc4ccccc4)CC3)cc2)c1` [TCMDC-140636]: 84.07%; for `CC1(C)N=C(N)N=C(N)N1OCCOc1ccc2ccccc2c1` [TCMDC-131609]: -8.756%.
The same measure for `CC(C)c1ccc(S(=O)(=O)Nc2cccc(CCN3CCC(N4CCCCC4)CC3)c2)cc1` [TCMDC-134075]: 76.83%; for `COC(=O)c1ccc(CC(C)NCC(O)c2cccc(SC(F)(F)F)c2)cc1` (centres unmarked) [TCMDC-131494]: 25.48%.
The same measure for `CCOC(=O)c1ccc(NC(=O)Nc2cccc(-c3cccc(-c4nc5ccccc5[nH]4)c3)c2)cc1` [TCMDC-133263]: 2.081%; for `Cc1cccc(-c2nc3cc(NC(=O)c4ccc([N+](=O)[O-])o4)ccc3o2)c1` [TCMDC-123925]: 17.49%; for `Cc1c(Br)cc2[nH]c(-c3ccc(C(=O)NC4CCN(Cc5ccccc5)CC4)cc3)nc2c1C` [TCMDC-140026]: -88.51%.
On to `Cc1ccc(C(=O)Nc2ccnc(N(C)C3CCN(Cc4cccc(O)c4)CC3)c2)cn1` [TCMDC-134967], for which the “% Inhibition” value is reported as -0.6383%.
Take `OC1CCCN(Cc2cccc(-c3ccc(-c4nc5ccccc5[nH]4)cc3)c2)C1` (centres unmarked) [TCMDC-133817]: the “% Inhibition” value was determined as -22.44%.
As to `COc1ccc(CN(C)CCOc2ccc(NC(=O)c3cccc4c(=O)cc(-c5ccccc5)[nH]c34)cc2)cc1OC` [TCMDC-131849], the “% Inhibition” value is listed as 25.38%.
`CC(C(=O)N1CCCC1)N1CCN(S(=O)(=O)c2ccc(C(C)(C)C)cc2)CC1` (stereo not drawn) [TCMDC-125011]: the “% Inhibition” value came to 54.13%.
The same measure for `CCOC(=O)c1ccc(NC(=O)Nc2ccc(-c3cccc(-c4nc5ccccc5[nH]4)c3)cc2)cc1` [TCMDC-133270]: -42.41%; for `NC(N)=NC(=O)Nc1cc(Cl)c(Br)c(Cl)c1` [TCMDC-137507]: -11.69%.
